We go through 42 molecules from PubChem BioAssay AID2240 (Broad Institute, 2010).

As a reminder, the inhibition is the drop in the measured response relative to a control, in per cent.

Out of some 37,000 compounds screened, about 100 (0.27%) were called active. What follows is part of a selection rich in actives, with near analogues and random picks from the rest. A number with no mark means an inactive call. No stated cut-off is given here; in the data, active means inhibition above about 85%; inconclusive means no clear call, values can overlap the other calls; inactive means below about 68%.

The assay can be described thus: inhibitors of MITF, primary screen, MITF inhibitor project, cell-based, luminescence (AID 2240).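 Further: human melanocyte line stably carrying TRPM1 promoter luciferase reporter.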 As to conditions: TRPM1 promoter luciferase, 24 h, hits give high values, concentration not given here.
As for `Cc1ccc(S(=O)(=O)Nc2ccc3c(c2)C(=O)N([C@@H](C)CO)C[C@@H](C)[C@H](CN(C)Cc2ccc(C(F)(F)F)cc2)O3)cc1`, the inhibition is 24.8%.
To `Cc1noc(C)c1S(=O)(=O)Nc1ccc2c(c1)CC(=O)N([C@H](C)CO)C[C@@H](C)[C@@H](CN(C)C)O2` belongs -9.62%; to `C[C@@H]1CN([C@H](C)CO)C(=O)c2cc(NS(=O)(=O)c3cccs3)ccc2O[C@@H]1CN(C)Cc1ccc(C(F)(F)F)cc1`, -1.87%.
The figure for `C[C@@H]1CCCCO[C@H](CN(C)C(=O)C2CCCCC2)[C@@H](C)CN([C@H](C)CO)C(=O)c2cc(NC(=O)C3CCCCC3)ccc2O1` is -0.585%; for `C[C@@H]1CN([C@@H](C)CO)C(=O)c2cc(NC(=O)Nc3cccc4ccccc34)ccc2O[C@H]1CN(C)Cc1ccc(Cl)c(Cl)c1` it is 18.2%.
With `Cc1cc(C)c(C)c(Oc2coc3cc(OCC(=O)Nc4ccccc4Cl)ccc3c2=O)c1`, the inhibition is -3.54%.
To `COc1ccc(CN(C)C[C@@H]2Oc3ccc(NS(=O)(=O)c4cn(C)cn4)cc3C(=O)N([C@@H](C)CO)C[C@H]2C)cc1` belongs -13%.
As to `O=C(NCc1ccco1)c1cc(-c2cccnc2)nc2ccc(Cl)cc12`, the inhibition is -14.7%.
To `COC(=O)c1c(C)c(=O)[nH]c2ccccc12` belongs 11.2%; to `Cc1ccc(-c2nnc(SCC(=O)Nc3ccccc3OC(F)F)o2)cc1`, -24.6%; to `O=C(CCn1nc(-c2ccc(Cl)cc2)c2ccccc2c1=O)Nc1ccc(Br)cc1`, -0.695%.
In the case of `CCCC1CCC(c2ccc(OC(=O)c3ccco3)cc2)CC1` (configuration not stated), the inhibition is -3.57%.
The figure for `COc1ccc(S(=O)(=O)Nc2ccc3c(c2)C(=O)N([C@@H](C)CO)C[C@@H](C)[C@@H](CN(C)S(C)(=O)=O)O3)cc1` is 2.87%; for `CC1(C)Cc2c(sc3ncn4nc(COc5ccc(Cl)cc5)nc4c23)C(C)(C)N1` it is 6.06%.
To `COc1ccc(CN(C)C[C@@H]2Oc3ccc(NC(=O)Nc4ccc(OC)cc4)cc3C(=O)N([C@H](C)CO)C[C@H]2C)cc1` belongs -5.96%.
The figure for `COc1ccccc1NC(=O)C1=C(C)Nc2nnnn2C1c1ccccc1OCc1ccccc1` (configuration not stated) is 41.2%.
With `C[C@H](CO)N1C[C@H](C)[C@H](CN(C)C(=O)Nc2ccccc2)Oc2ccc(NC(=O)C3CC3)cc2CC1=O`, the inhibition is -0.845%.
As for `COc1ccc(NC(=O)Nc2cccc3c2O[C@@H](CN(C)S(=O)(=O)c2cn(C)cn2)[C@H](C)CN([C@@H](C)CO)C3=O)cc1`, the inhibition was -11.4%.
`C[C@H](CO)N1C[C@H](C)[C@H](CN(C)Cc2ccc(-c3ccccc3)cc2)Oc2ccc(NS(=O)(=O)c3ccccc3)cc2C1=O`: the inhibition is 0.813%.
To `CCSC1=C(C#N)C(=O)NCS1` belongs -7.65%.
The figure for `COC(=O)c1scc(S(=O)(=O)C(C)(C)C)c1-n1cccc1` is 3.33%; for `Cc1ccc(S(=O)(=O)Nc2cccc3c2O[C@H](CN(C)S(=O)(=O)c2cn(C)cn2)[C@H](C)CN([C@H](C)CO)C3=O)cc1` it is 0.736%.
The figure for `Cc1cccc(NC(=O)CSc2nc3c(cc2C#N)CCCCC3)c1` is 0.0416%; for `O=C(OC1=CC(=O)c2cccc3cccc1c23)c1ccccc1` it is 26.1%.
As for `C[C@H]1CN([C@@H](C)CO)C(=O)c2cc(N(C)C)ccc2O[C@@H]1CN(C)Cc1ccccc1`, the inhibition is -14.1%.
The figure for `COc1ccc(S(=O)(=O)Nc2cccc3c2O[C@H](CN(C)C(=O)Nc2cccc4ccccc24)[C@H](C)CN([C@@H](C)CO)C3=O)cc1` is 4.99%.
For the molecule `COc1ccc(C)cc1NC(=O)CSc1nc(SC)ns1`, the inhibition was 32.4%.
To `CC(C)(C)c1ccc(S(=O)(=O)NCC(=O)Nc2ccc(F)cc2)cc1` belongs 1.01%; to `C[C@H](CO)N1C[C@H](C)[C@H](CN(C)CC2CC2)Oc2ccc(NC(=O)c3ccncc3)cc2C1=O`, -11.7%; to `C[C@H]1CN([C@@H](C)CO)C(=O)c2cc(NS(C)(=O)=O)ccc2O[C@@H]1CN(C)S(=O)(=O)c1ccc(Cl)cc1`, -7.11%.
As for `C[C@H]1CN([C@@H](C)CO)C(=O)Cc2cc(NS(C)(=O)=O)ccc2O[C@@H]1CN(C)CC1CC1`, the inhibition is -11.8%.
In the case of `Cn1c(SCc2nc3ccccc3c(=O)[nH]2)nnc1-c1cc2ccccc2o1`, the inhibition is 17.4%.
To `Nc1cc(N)nc(SCC(=O)c2ccc(Br)cc2)n1` belongs -22.1%; to `O=C(O)CCCC=C(c1ccccc1)c1ccccc1`, 12.2%.
The figure for `C[C@H](CO)N1C[C@H](C)[C@@H](CN(C)Cc2ccc(C(F)(F)F)cc2)Oc2ccc(NC(=O)CCN3CCOCC3)cc2C1=O` is -9.07%; for `c1ccc(Cn2c3ccccc3c3nnc(SCc4ccc5nonc5c4)nc32)cc1` it is 20.6%; for `C[C@@H]1CN([C@@H](C)CO)C(=O)c2cc(NS(=O)(=O)c3ccc(F)cc3)ccc2O[C@@H]1CN(C)C(=O)NC1CCCCC1` it is 1.15%.
As for `Cc1ccc(NC(=O)CSc2nc3ccccc3s2)cc1[N+](=O)[O-]`, the inhibition is -10%.
With `C[C@H](CO)N1C[C@H](C)[C@H](CN(C)C(=O)Nc2cccc3ccccc23)Oc2ccc(NS(C)(=O)=O)cc2C1=O`, the inhibition is 4.6%.
`COc1ccc(CCNc2nc(-c3cccc(NC(C)=O)c3)cs2)cc1OC`: the inhibition is 15.8%.
Take `CC(=O)c1c(C)nn(CC(O)COc2ccc3cc(Br)ccc3c2)c1C` (configuration not stated): the inhibition is 50.6%.
On to `O=C1Cc2ccc(F)cc2CC1C1=Cc2ccc(F)cc2CC1` (configuration not stated), for which the inhibition was 5.98%.
